“And” between values parts separate entries of the source, which are not always exact repeats. Equal entries are not always repeated. Inconclusive results are not listed. The source made the active and inactive calls. How the source made its calls: active means hit-call score of the fitted dose curve at least 0.9, where 1 is the maximum; inconclusive means response in the unintended direction; inactive means score below 0.9.
Each molecule was assayed against Androgen Receptor/SRC-1 Co-activator, AR (gene 367) (UniProt P10275) (assay: OT_AR_ARSRC1_0480: Odyssey Thera (OT) 8-hour HEK293T Protein-Complementation Assay for Androgen Receptor/SRC-1 Co-activator (AID 2283354);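 further: hits raise the complementation signal above DMSO so AC50 marks enhancers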).
Sequence of Androgen Receptor/SRC-1 Co-activator, AR (gene 367) (P10275 whole entry, looked up, the tested form may be a part): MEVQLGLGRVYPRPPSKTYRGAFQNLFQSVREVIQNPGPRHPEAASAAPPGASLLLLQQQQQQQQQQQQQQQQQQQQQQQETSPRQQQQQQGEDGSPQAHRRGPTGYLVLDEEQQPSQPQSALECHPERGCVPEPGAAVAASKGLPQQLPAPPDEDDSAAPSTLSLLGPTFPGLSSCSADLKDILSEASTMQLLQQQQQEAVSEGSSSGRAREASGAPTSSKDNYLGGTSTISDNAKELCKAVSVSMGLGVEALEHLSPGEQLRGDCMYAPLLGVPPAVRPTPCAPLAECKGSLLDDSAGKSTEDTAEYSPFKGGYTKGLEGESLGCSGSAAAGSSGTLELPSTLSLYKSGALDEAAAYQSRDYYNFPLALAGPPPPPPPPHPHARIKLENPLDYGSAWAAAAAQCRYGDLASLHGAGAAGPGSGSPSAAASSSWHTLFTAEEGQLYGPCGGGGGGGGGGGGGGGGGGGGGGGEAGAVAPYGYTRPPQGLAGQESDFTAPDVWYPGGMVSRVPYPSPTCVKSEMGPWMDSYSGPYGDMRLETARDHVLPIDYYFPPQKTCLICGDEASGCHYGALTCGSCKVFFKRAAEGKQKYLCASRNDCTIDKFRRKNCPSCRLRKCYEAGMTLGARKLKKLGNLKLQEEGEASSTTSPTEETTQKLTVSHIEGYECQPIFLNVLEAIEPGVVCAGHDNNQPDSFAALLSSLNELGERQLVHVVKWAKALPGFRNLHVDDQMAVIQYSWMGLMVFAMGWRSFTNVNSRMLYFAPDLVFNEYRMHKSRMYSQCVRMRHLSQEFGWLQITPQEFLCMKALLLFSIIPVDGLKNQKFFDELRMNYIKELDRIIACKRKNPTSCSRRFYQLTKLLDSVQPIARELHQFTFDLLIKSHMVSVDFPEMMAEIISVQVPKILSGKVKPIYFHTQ
Experimental: OT_AR_ARSRC1_0480 is a cell-based, single-readout assay that uses HEK293T, a human kidney cell line, with measurements taken at 8 hours after chemical dosing in a 384-well plate.OT_AR_ARSRC1_0480 is one of one assay component(s) measured or calculated from the OT_AR_ARSRC1_0480 assay. It is designed to make measurements of protein fragment complementation, a form of binding reporter, as detected with fluorescence intensity signals by Protein-fragment Complementation technology.Data from the assay component OT_AR_ARSRC1_0480 was analyzed into 1 assay endpoint. This assay endpoint, OT_AR_ARSRC1_0480, was analyzed in the positive analysis fitting direction relative to DMSO as the negative control and baseline of activity. Using a type of binding reporter, measures of receptor for gain-of-signal activity can be used to understand the binding at the pathway-level as they relate to the gene AR. Furthermore, this assay endpoint can be referred to as a primary readout, because the performed assay has only produced 1 assay endpoint. To generalize the intended target to other relatable targets, this assay endpoint is annotated to the nuclear receptor intended target family, where the subfamily is steroidal.
Protein-fragment complementation assay, or PCA, is a method for the identification and quantification of protein-protein interactions. In the PCA, the proteins of interest ("bait" and "prey") are each covalently linked to fragments of a third protein (e.g. DHFR, which acts as a "reporter"). Interaction between the bait and the prey proteins brings the fragments of the reporter protein in close proximity to allow them to form a functional reporter protein whose activity can be measured. The OT AR / SRC-1 assay assessed androgen receptor chemical interactions using a rapidly maturing, intensely fluorescent mutant of YFP known as Venus, rationally dissected into two separate fragments. […] Fusion constructs were transfected into HEK293T cells with a (Gly4Ser)2 linker between the AR/SRC-1 and YFP fragment genes to facilitate complementation when interacting proteins bring fragments into close proximity. The construct is stably expressed in HEK293T cells. […] Images were acquired on an Evotec Opera at 2 wavelengths (488 and 635nm), and the ratio of fluorescence in the nucleus relative to fluorescence in the cytoplasm (N/C Ratio) in the 488nm channel was calculated for a minimum of 400 cells per image. Both agonists and antagonists of the AR receptor induce nuclear translocation to varying degrees. […] The OT AR/SRC-1 assay was also run for 16 hours (see description for OT_AR_ARSRC1_0960).
CC1(C)C(C=C(Cl)Cl)C1C(=O)OCc1cccc(Oc2ccccc2)c1 (configuration not stated) was tested, and the outcome was “inactive”.
CCCOC(=O)c1ccc(C(=O)OCCC)nc1 was tested, and the outcome was “inactive”.
With c1ccc2[nH]c(-c3cscn3)nc2c1 the outcome was “inactive”.
For CCCCOCCOCCOCc1cc2c(cc1CCC)OCO2, the outcome was “inactive”.
For CN(C)C(=O)Nc1ccc(Cl)c(Cl)c1, the outcome was “inactive”.
In the case of O=C(c1ccc(O)cc1O)c1ccc(O)cc1O, the AC50 is reported as 11.1 µM (active) and 8.01 µM (active) and 9.37 µM (active).
CCSC(=O)N(CC(C)C)CC(C)C was tested, and the outcome was “inactive”.
For CC(C)(c1ccc(O)cc1)c1ccc(O)cc1, the outcome was “inactive”.
In the case of COC(=O)CSc1cc(N=c2sc(=O)n3n2CCCC3)c(F)cc1Cl, the outcome is reported as “inactive”.
With N#CSCSc1nc2ccccc2s1 the AC50 was 21.9 µM (active).
With Cc1nn(C)c(Oc2ccccc2)c1C=NOCc1ccc(C(=O)OC(C)(C)C)cc1 the outcome was “inactive”.
With CSC(=O)c1cccc2nnsc12 the AC50 was 22.4 µM (active).
With O=C(c1ccccc1)C1CCCCC1 the outcome was “inactive”.
In the case of CCCN(CCC)C(=O)SCC, the outcome is reported as “inactive”.
C[C@]12CC[C@@H]3c4ccc(O)cc4C[C@@H](CCCCCCCCCS(=O)CCCC(F)(F)C(F)(F)F)[C@H]3[C@@H]1CC[C@@H]2O (some centres not stated) was tested, and the outcome was “inactive”.
For CCOC(=O)C(C)Oc1ccc(Oc2nc3ccc(Cl)cc3o2)cc1 (configuration not stated), the outcome was “inactive”.
CCOC(=O)COc1cc(-n2ncc(C(F)(F)F)c(C)c2=O)c(F)cc1Cl was tested, and the outcome was “inactive”.

Source: PubChem BioAssay (EPA / NIEHS)
